# An excerpt weighted towards active compounds, which were near 3.4% of everything screened.
# SMARCA2 activ: SMARCA2 (BRM) function activators, primary screen, cell-based, luminescence, high throughput | MG213 cells, MMTV-luciferase reporter, dexamethasone, overnight | activation, % at 9.1 µM | 370,000 compounds, 1% hits | AID 652017, 2013; in the data active means activation above about 7.8%
# Gli-Sufu antag: Gli-Sufu pathway antagonists, primary screen, luciferase luminescence, Sufu-KO-LIGHT cells, uHTS; Sufu-KO-LIGHT fibroblasts, Gli luciferase reporter luminescence; inhibition, % at 5 µM; 340,000 compounds, 0.74% hits; AID 588413, 2011;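 active means inhibition above about 55%, limit read from the data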
# Cardio protect: cardioprotection against H2O2-induced cell death, primary screen, uHTS, H9c2 cells, ATPLite luminescence | protection from H2O2 cell death, % at 20 µM | AID 588492, 2011 | 360,000 compounds, 0.63% hits | H9c2 cardiomyocytes, H2O2 injury protection, 2 h;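 active means compounds giving at least 50% protection of heart cells from peroxide-induced death in the single-dose screen, raw or plate-pattern-corrected value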
# FXN GAA850 act: FXN promoter activators, primary screen, cell-based, luciferase luminescence, HEK293 lucGAA850; HEK293 lucGAA850 FXN promoter luciferase reporter, 24 h; percent of 10 µM SAHA response; activation, % at 6 µM; 360,000 compounds, 0.56% hits;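 active means activation above the average of all compounds screened plus 3 SD, cutoff fixed separately per campaign, cut at about 7.5% in these data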
# NR2F2 inh: NR2F2 transcriptional activity inhibitors, primary screen, cell-based, luciferase reporter, HEK293T, luminescence; HEK293T NGFI-A luciferase reporter; inhibition, % at 8.6 µM; 370,000 compounds, 0.7% hits; COUP transcription factor 2 (Homo sapiens), P24468; AID 686940, 2013;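 active means inhibition above a per-plate cutoff, mean inhibition of test wells between control levels plus 3 SD, cut at about 38% in these data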;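 further: cells cotransfected with COUP-TFII expression vector driving the NGFI-A reporter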
# Target sequence (P24468 whole entry, looked up): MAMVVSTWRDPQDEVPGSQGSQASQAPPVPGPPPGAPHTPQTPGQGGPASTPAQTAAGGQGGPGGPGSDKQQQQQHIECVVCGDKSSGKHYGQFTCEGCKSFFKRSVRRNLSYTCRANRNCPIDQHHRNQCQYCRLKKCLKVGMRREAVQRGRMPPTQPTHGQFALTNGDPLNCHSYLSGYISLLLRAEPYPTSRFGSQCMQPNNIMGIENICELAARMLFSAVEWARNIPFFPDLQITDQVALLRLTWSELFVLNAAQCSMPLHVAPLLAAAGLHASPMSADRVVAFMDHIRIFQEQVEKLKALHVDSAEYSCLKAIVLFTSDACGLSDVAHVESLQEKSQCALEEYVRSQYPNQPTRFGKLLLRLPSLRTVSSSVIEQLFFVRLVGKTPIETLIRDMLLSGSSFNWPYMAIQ
# GalR3 antag: GalR3 antagonists in HEK293 cells, primary screen, cell-based, fluorescence readout; 360,000 compounds, 0.44% hits; inhibition, % at 3 µM; HEK293 GalR3-CNG cAMP membrane potential fluorescence; galR3 body fused to GalR1 C-terminus;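 active means inhibition above the screen-wide average plus 3 SD, cut at about 13% in these data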;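 further: forskolin and galanin both at EC90 stimulate the cells; cAMP rise reported by CNG channel membrane potential dye signal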
# SMARCA2 conf: SMARCA2 (BRM) function activators, confirmation, cell-based, luminescence, triplicate | shares compounds with SMARCA2 activ | 3,500 compounds, 30% hits | activation, % at 9.1 µM | MG213 cells, MMTV-luciferase with dexamethasone, overnight; MG213 cells expressing E1A, Rb sequestered; DMSO wells 0%, reference activator 100%;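 active means activation above its plate's cutoff, the mean activation of tested wells plus 3 SD, cut at about 7.9% in these data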
# VP16 Luc act: GAL4-VP16 luciferase reporter activation, counter-screen for SMARCA2 (BRM) activator project, cell-based, pG5luc, luminescence, high throughput. shares compounds with SMARCA2 activ. HEK293 GAL4-VP16 pG5luc reporter; scaled: DMSO wells 0%, SAHA wells 100%. AID 686939, 2013. 3,500 compounds, 41% hits. activation, % at 9.1 µM;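 active means activation above the solvent-only control well mean plus 3 SD, averaged across control plates, cut at about 5.2% in these data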
# Numbers stand for hits; 0 = inactive; - = not tested or not shown.
SMILES,SMARCA2 activ,Gli-Sufu antag,Cardio protect,FXN GAA850 act,NR2F2 inh,GalR3 antag,SMARCA2 conf,VP16 Luc act
CCCCN1C(=O)N(c2nnc(C(C)(C)C)s2)C(O)C1c1ccc(C)cc1 (centres undefined),10.4,0,0,0,0,0,0,0
CCOC(=O)c1sc(NC(=S)NC(=O)C23CC4CC(CC(C4)C2)C3)cc1C,0,0,0,0,0,0,-,-
Cc1ccc(-c2cc(C(=O)NN=Cc3cccc(OCc4ccccc4)c3)[nH]n2)cc1C,0,-,-,-,0,-,-,-
Cc1ccc(C(=O)C(C)OC(=O)c2ccc(Cl)nc2)cc1 (centres undefined),0,0,0,0,0,0,-,-
Cc1noc(C)c1C(=O)NCCc1ccccc1,9.7,0,0,0,0,0,0,0
N/C(=N\OC(=O)/C=C/c1ccccc1Cl)c1ccncc1,0,0,0,0,0,0,-,-
COC(=O)C[C@H]1CC[C@@H]2[C@H](COc3ccc(NC(=O)c4cnccn4)cc3C(=O)N2C)O1,0,-,-,-,0,-,-,-
CCC[C@H]1[C@@H](OC(=O)NCc2ccc(C)cc2)CC[C@@]23CCCN2C(=O)CCC[C@@H]13,-,-,-,-,0,-,-,-
O=C(/C=C/Nc1ccc(F)cc1)c1cccs1,8.8,0,0,0,0,0,11.2,13.7
N#C/C(=C\c1cccnc1)c1nc2c(s1)CCCC2,8.5,0,0,0,0,0,0,16.5
C=CCOc1ccc(/C=N/Nc2ccccn2)cc1OC,9.0,0,0,0,0,0,9.2,11
O=[N+]([O-])c1ccc2nc(COCc3nc4ccccc4[nH]3)[nH]c2c1,-,-,-,-,0,-,-,-
O=S(=O)(c1ccc(Br)cc1)N1CCN(c2cc(-c3ccccc3)nc3ncnn23)CC1,-,0,0,0,-,-,-,-
CCOC(=O)C1CCCN(C(=O)c2ccc(OC)cc2OC)CC1 (centres undefined),10.3,-,0,0,0,0,0,0
O=[N+]([O-])c1cccc(/C=C/c2ccncc2)c1,0,0,0,0,0,0,-,-
CCCCNC(=O)OCCCN1CCC2(CCC(c3ccccc3)CC2)C1 (centres undefined),0,-,-,-,0,-,-,-
Cc1cccc(-c2nnc(-c3ccc4ccccc4c3)o2)c1,11,0,0,0,0,0,0,0
Nc1nc(Cl)cc(Nc2ccccc2Cl)n1,9.5,0,0,0,0,0,0,0
CC(=O)OCc1ccccc1Sc1ccccc1C(=O)NCc1ccccc1,10,0,0,0,0,0,0,0
C/C(CCc1ccc2c(c1)OCO2)=N\N=C1\NC(=O)CC(C(=O)Nc2ccc(Cl)cc2)S1 (centres undefined),11,0,0,0,0,0,0,0
O=C(NC1CCCCN(Cc2ccc(Cl)cc2)C1=O)c1ccc(-c2ccccc2)cc1 (centres undefined),0,-,-,-,0,-,-,-
CCN(CC)c1ccc(C=Nn2c(C)nnc2C)cc1,0,-,-,-,0,-,-,-
COc1cc(OC)cc(C(=O)NCC(=O)NCCN2C(=O)S/C(=C\c3ccccc3Cl)C2=O)c1,0,0,0,0,0,0,-,-
O=C1CC(c2ccccc2)Sc2nc3ccccc3n21 (centres undefined),12,-,0,0,0,0,8.8,8.6
C/C(N)=C(/C#N)C(=O)CSc1ccccc1F,9.0,0,0,0,0,0,10,8.8
SMILES,SMARCA2 activ,Gli-Sufu antag,Cardio protect,FXN GAA850 act,NR2F2 inh,GalR3 antag,SMARCA2 conf,VP16 Luc act
O=C(CSc1nnnn1C1CCCC1)c1ccc2c(c1)OCCO2,8.3,0,0,0,0,0,0,5.4
CN(C)c1ccc(C=C2C=C(c3ccccc3)OC2=O)cc1,0,-,0,0,0,0,-,-
Cc1ccc(C2(C)NC(=O)N(CC(=O)NNC(=O)c3cc(C)oc3C)C2=O)cc1 (centres undefined),0,0,0,0,0,0,-,-
c1ccc(Nc2nnc(-c3cccc4ccccc34)o2)cc1,0,0,0,0,0,0,-,-
CCCc1cc(=O)c2ccc(OCC(C)=O)cc2o1,0,0,0,0,0,0,-,-
Cc1ccc(Nc2nnc(-c3ccccc3N)o2)cc1C,12.0,0,0,0,0,0,0,8.5
CC(=O)NCCc1cc2ccc(C)c(C)c2[nH]c1=O,8.3,0,0,0,0,0,0,0
O=c1[nH]sc2ccccc12,8.9,0,0,0,0,0,0,0
Cc1cc(C)n2nc(SCC(=O)NC(=O)c3ccccc3Cl)nc2n1,0,0,0,0,0,0,-,-
Cc1cccc(-c2cccc3c4c([nH]c23)[C@@H]2C[C@H](N(C)C(=O)Nc3ccccc3)[C@H]([C@H](C)O)C(=O)N2CC4)c1,9.2,-,-,-,0,-,0,0
c1ccc(CSCc2cn3ccccc3n2)cc1,8.8,0,0,0,0,0,0,7.5
Cc1cccc(NC(=O)COC(=O)c2ccc(S(=O)(=O)N3CCCC3)cc2)c1,0,0,0,0,0,0,-,-
Cc1ccccc1NC(=S)c1ccc2ccccc2n1,8.2,0,0,0,0,0,16,7.6
COc1cc(/C=N/NC(=S)NC2CC3CCC2C3)ccc1O (centres undefined),9.4,0,0,0,0,0,0,0
CN1CCCC1CCNc1ccc2c(=O)c3ccccc3oc2c1 (centres undefined),11.4,0,0,0,0,0,14.1,8.9
CN(C)c1ccc(NC(=O)c2ccc3c(c2)nnn3C)cc1,0,0,0,0,0,0,-,-
Cc1ccc(-c2nc3ccccn3c2NCc2ccc3c(c2)OCO3)cc1,10,0,0,0,0,0,8.2,0
COC(=O)c1ccc(NC(=O)CSc2nnc(C(C)NC(=O)c3ccccc3Cl)n2C)cc1 (centres undefined),0,0,0,0,0,0,-,-
Cc1cccc2sc(NC(=O)c3ccc(OCC4CCCO4)cc3)nc12 (centres undefined),11.6,0,0,0,0,0,0,0
CN(C)/C=C/C(=O)c1ccc2noc(-c3ccc(F)cc3)c2c1,11,0,0,0,0,0,0,0
N#Cc1c(-c2ccc(C(F)(F)F)cc2)cc(-c2ccccc2)[nH]c1=S,0,0,0,0,0,0,-,-

# Screening data: PubChem, several laboratories
